Compound activity as filed in PubChem BioAssay.
The list is not random: actives were taken first. Their share in the collection is about 3.4%.
FLuc inh: qHTS Assay for Inhibitors of Firefly Luciferase. Luciferin 4-monooxygenase (Photinus pyralis), P08659. purified firefly luciferase, luminescence, 8 min. Potency, µM (highest dose often 57.1 µM), actives largely listed as inhibitors. hit rate 2.2% among 72,000; also: nearly all actives have a fitted effect of over 40% in size
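Substrate buffer containing 10 uM ATP (pH 7.2 imidazole, Mg2+, KCl, detergent, BSA) is dispensed, compound pinned in, then luciferase/luciferin detector mix added. After 8 min at ambient temperature, light output is measured.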
Peg3 imprint: qHTS Assay for Compounds that Induce Erasure of Genomic Imprints; mouse ES Peg3-LacZ reporter, beta-gal luminescence, 40 h; Potency, µM (top dose mostly 60.7 µM), usual class: activators; hit rate 0.02% among 110,000; AID 1948, 2009
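Gelatin-coated wells received 300 freshly trypsinized female ES cells with a Peg3LacZ-Neo reporter on the maternal allele, then incubated 40 hours at 37C. BetaGlo was added for 5 minutes at room temperature before a single luminescence read.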
p53ts 32C kill: qHTS Screen for Compounds that Selectively Target Cancer Cells with p53 Mutations: Cytotoxicity of p53ts Cells at the Permissive Temperature. H1299-p53A138V at 32C, ATP luminescence viability, 24 h. Potency, µM (series often up to 46.1 µM), most hits filed as cytotoxic. hit rate 0.93% among 130,000. AID 924, 2007; also: nearly all actives have a fitted effect of over 55% in size
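Cells: H1299 p53ts (A138V), 600/well, pre-incubated 16–30 h at 37C. Cpd up to 46 uM, 24 h, 32C. Readout: ATPlite luminescence, 20 min RT. Normalization: DMSO vs tamoxifen 100 uM. AC50 by Hill equation.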
p53ts 39C kill: qHTS Screen for Compounds that Selectively Target Cancer Cells with p53 Mutations: Cytotoxicity of p53ts Cells at the Nonpermissive Temperature; H1299-p53A138V viability at 39C, ATP luminescence, 24 h; Potency, µM (series often up to 46.1 µM), most hits filed as cytotoxic; hit rate 1.5% among 130,000; also: nearly all actives have a fitted effect of over 55% in size
Tau filament bind: qHTS Assay for Tau Filament Binding | recombinant tau filaments, thioflavin S fluorescence, 15 h; filaments grown with octadecylsulfate alongside compound | Potency, µM (titrated, usually from 57.1 µM) | hit rate 2% among 71,000 | AID 596, 2007;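 also: actives lower thioflavin S fluorescence by blocking filaments or displacing dye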
Target sequence (P10636 whole entry, looked up): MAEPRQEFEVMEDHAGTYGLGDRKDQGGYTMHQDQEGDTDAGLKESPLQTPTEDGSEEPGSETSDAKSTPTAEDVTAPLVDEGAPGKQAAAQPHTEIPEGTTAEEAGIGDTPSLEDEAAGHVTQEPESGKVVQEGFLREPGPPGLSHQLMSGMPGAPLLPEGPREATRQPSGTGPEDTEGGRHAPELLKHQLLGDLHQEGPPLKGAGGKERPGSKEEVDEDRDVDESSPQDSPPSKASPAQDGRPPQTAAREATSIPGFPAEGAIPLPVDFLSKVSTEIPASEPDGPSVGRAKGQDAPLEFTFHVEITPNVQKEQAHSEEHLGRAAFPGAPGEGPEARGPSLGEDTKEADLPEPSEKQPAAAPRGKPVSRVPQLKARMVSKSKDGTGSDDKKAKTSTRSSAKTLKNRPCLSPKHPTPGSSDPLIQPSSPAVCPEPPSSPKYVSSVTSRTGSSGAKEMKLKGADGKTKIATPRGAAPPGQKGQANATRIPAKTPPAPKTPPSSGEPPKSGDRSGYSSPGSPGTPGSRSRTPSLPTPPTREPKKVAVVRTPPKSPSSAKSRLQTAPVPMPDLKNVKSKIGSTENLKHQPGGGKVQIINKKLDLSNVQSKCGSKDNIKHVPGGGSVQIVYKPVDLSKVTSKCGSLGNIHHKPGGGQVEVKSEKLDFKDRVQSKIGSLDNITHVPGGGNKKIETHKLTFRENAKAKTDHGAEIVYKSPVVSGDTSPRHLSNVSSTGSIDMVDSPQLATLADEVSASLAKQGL
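Thioflavine S fluorescence (ex 450, em 510 nm) reports filaments formed from 1 uM human tau plus 30 uM ODS over 15 h at 37 C (10 mM HEPES pH 7.4, 100 mM NaCl, 5 mM DTT); compounds displacing dye or blocking filaments lower signal.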
A number is an active result; . = inactive; ? = inconclusive; / = not tested or not shown; [ ] = dose if it differs, or a comment. Calls follow the shape of the dose curve; as a rule, active = well fitted curve in the direction sought with a large enough effect; inconclusive = small, poorly fitted or top-dose-only effect, or another doubt; inactive = no such curve, though single readings can be large; an effect the other way counts as inactive or inconclusive.

SMILES	FLuc inh	Peg3 imprint	p53ts 32C kill	p53ts 39C kill	Tau filament bind
CCc1ccc(N(CC)C(=O)Cn2c(=O)oc3ccccc32)cc1	/	.[10.9 µM]	.	.	/
CC(=O)c1ccc(NC(=O)c2nc3ccccc3nc2N2CCCCC2)cc1	/	.[10.9 µM]	.	.	/
COCCn1c(=O)c(-c2ccc(Cl)cc2)nc2cnc(N3CCOCC3)nc21	.[11.4 µM]	.	.	.	.
CCN(CC)c1ccc2c(c1)C(=O)N(C)C2=O	.	.	.	.	.
O=C(Nc1ccc2c(c1)oc1ccccc12)N1CCOCC1	20µM	.	?	?	.
Cc1ccc(-c2nc(-c3cccnc3)no2)c(C)c1	12.6µM	.	?	?	.
COc1ccc(NC(=O)CCS(=O)(=O)c2ccc3c(c2)n(C)c(=O)c(=O)n3C)cc1Cl	/	.[10.9 µM]	.	.	/
O=C1C(Cl)=C(N2CCCCC2)C(=O)N1c1ccccc1Cl	.	.	.	.	.
Cc1ccc(C=Nc2ccc(N(C)C)cc2)o1	3.16µM	.	.	.	?
Cc1ccc(C(=O)CSC2=C(C#N)C(c3ccco3)C3=C(CC(C)(C)CC3=O)N2)cc1 (configuration not stated)	.	.	.	.	.
CCCC(c1nnnn1Cc1cccs1)N1CCN(C2CCCC2)CC1 (configuration not stated)	.	.	.	.	.
N#Cc1c(-n2ncnc2-c2ccc(F)cc2)sc2c1CCCCC2	/	.[10.9 µM]	12.6µM	12.6µM	/
Cn1cc(-c2cc3n(n2)CCC(=O)N3CCCC(=O)Nc2ccc(Cl)cc2)c2ccccc21	/	.[10.9 µM]	.	.	/
COc1ccc(-c2ccc(=O)n(CC(=O)Nc3ccc(C)cc3C)n2)cc1	/	.[10.9 µM]	.	.	/
CCCCN(C)CCCNC(=O)c1cc(-c2ccc(Br)s2)nc2ccccc12	/	.[10.9 µM]	.	12.6µM	/
CSc1n[nH]c(NCc2ccc(C)cc2)n1	/	/	11µM	14µM	/
CCc1ccc(S(=O)(=O)c2nnn3c2nc(Nc2ccc(NC(C)=O)cc2)c2sccc23)cc1	/	.[10.9 µM]	?	12.6µM	/
Cc1ccc(C(=O)Nc2ncc(Cc3ccccc3)s2)o1	12.6µM	.	?	?	.
C#CCSc1nc(-c2ccccc2)cc(-c2ccccc2)c1C#N	/	.[10.9 µM]	.	.	/
CCCCc1ccc(-c2ccc(C)cc2O)nc1	10µM	.	12.6µM	?	.
Cc1ccccc1NC(=O)Cn1c(=O)n(Cc2ccc3c(c2)OCO3)c(=O)c2ccc(C(=O)NC3CCCCC3)cc21	/	.[10.9 µM]	.	?	/
Cc1nn(CC(=O)NCc2cccc(F)c2)c(=O)c2c(C)n(-c3ccc(Cl)cc3)nc12	/	.[10.9 µM]	.	.	/
COC(=O)CCC(=O)Oc1ccc(OC(=O)CCC(=O)OC)cc1	.	5.01µM	.	.	.
CC(=O)N=C(N)Sc1nc2ccccc2[nH]1	12.6µM	/	.	.	/
CN(C)c1nc(-c2ccc3c(c2)OCO3)nc2ccccc12	.[2.29 µM]	.	.	.	.
SMILES	FLuc inh	Peg3 imprint	p53ts 32C kill	p53ts 39C kill	Tau filament bind
COC(=O)C1=C(C)NC(C)=C([N+](=O)[O-])[C@@H]1c1ccccc1C(F)(F)F	3.98µM	.	.	.	31.6µM
Cc1ccc(Cn2c(C(=O)NCc3ccccc3Cl)cc3sccc32)cc1	/	.[10.9 µM]	.	.	/
Cc1ccc(C2=CC(c3ccccc3C)n3c(nc4ccccc43)N2)cc1 (configuration not stated)	/	.[10.9 µM]	?	5µM	/
CCOc1ccc(CCNC(=O)c2ccc(Cn3c(=O)c4cccn4c4cccnc43)cc2)cc1	/	.[10.9 µM]	.	?	/
COC(=O)c1ccc2c(=O)n(CCCCCC(=O)N3CCN(c4ccc(F)cc4)CC3)c(=O)[nH]c2c1	.	.	.	.	.
CNC1=C(Cl)C(=O)c2ccncc2C1=O	/	.	1.6µM	4µM	?
COc1ccc(NC(=O)c2ccc3oc(=O)c(S(=O)(=O)c4ccc(C)cc4)cc3c2)cc1OC	/	.[10.9 µM]	.	.	/
O=S(=O)(O)c1cc(N=Nc2cccc3ccccc23)c(O)c2ncccc12	.[11.4 µM]	.[10.9 µM]	.[9.22 µM]	.[9.22 µM]	?
Cc1ccc(NC(=O)CC2Sc3ccc(C(F)(F)F)cc3NC2=O)cc1 (configuration not stated)	/	.[10.9 µM]	.	.	/
CCCn1c(/C=C/c2ccccc2)nc2ccccc21	/	.[10.9 µM]	12.6µM	10µM	/
C=CCSc1nc2ccccc2n1S(=O)(=O)c1ccc(C)cc1	/	/	.	.	/
Cc1oc(-c2ccc3c(c2)OCCO3)cc1C(=O)NC(CCC(=O)O)C(=O)O (configuration not stated)	.	.	.	.	.
COc1cc(C)cc2oc(=O)c(CC(=O)NCCc3ccc(Cl)cc3)c(C)c12	/	.[10.9 µM]	.	12.6µM	/
O=C1NC(=O)[C@@H]2C3c4ccccc4C=CN3[C@H](C(=O)c3cccs3)[C@H]12 (some centres not stated)	25µM	.	.	.	.
CC(C)CC(=O)Nc1ccc2oc(-c3cccnc3)nc2c1	12.6µM	.	?	?	.[11.4 µM]
c1ccc([C@@H]2CN3CCSC3=N2)cc1	.	.	.	.	.
COc1ccc(-c2c(C#N)c(SCC(=O)Nc3ccc(C)c(C)c3)nc(C)c2C(=O)Nc2ccc(Cl)cc2)cc1	/	.[10.9 µM]	.	.	/
O=S(=O)(c1cccc(Cl)c1)n1c(/C=C/c2ccccc2Cl)nc2ccccc21	/	.[10.9 µM]	1.26µM	1µM	/
COC(=O)CSc1ncnc2c1sc1nc(-c3ccco3)c3c(c12)CC(C)(C)OC3	.	/	/	/	/
O=C(Nn1cnnc1)c1cc(-c2ccccn2)nc2ccccc12	.	.	.	.	.
c1ccc(OCc2nc3ccccc3s2)cc1	12.6µM	.	.	.	.
CS(=O)(=O)N1CCN(C(=O)c2ccc(-c3ccccc3)cc2)CC1	.	.	.	.	.
Cn1c(=O)c(-c2cc(F)cc(F)c2)nc2cnc(Oc3ccccc3)nc21	.[11.4 µM]	/	.	.	12.6µM
COc1cccc(-c2cc(C(=O)Nn3cnnc3)c3ccccc3n2)c1	3.16µM	.	3.98µM	5.01µM	.
COC(=O)[C@@]1(Cc2ccc(OC)cc2)[C@@H]2C(=CC(=O)[C@H]2CC(=O)C(=O)N2CCCC2)CN1C(=O)c1ccccc1	/	.	.	.	.
Cc1ccc2c(c1)C(=O)C1(O)CCN(c3ccccc3)C1=N2 (configuration not stated)	/	.	/	/	/
FC(F)C(F)(F)C1=CC(c2ccccc2)=NCCN1	.	.	.	.	13µM
COc1ccc2c(c1)c1nnc(SCC(=O)N3C(C)CCCC3C)nc1n2C (configuration not stated)	.	.	.	.	13µM
